# Assay outcomes deposited in PubChem BioAssay by National Center for Advancing Translational Sciences (NCATS).
# Shown are actives, neighbours in structure and some others; about 9.2% of the full set was active somewhere.
# Lamin A splicing = LMNA splicing modulation; 200,000 compounds, 0.01% hits; HeLa LMNA splicing GFP/RFP minigene ratio, 48 h; Potency, µM (series often up to 46.1 µM), for the others: at the highest dose ratio change, negative = inhibition, actives largely listed as inhibitors; active means well fitted inhibition curve with a large enough effect in the signal ratio, with a control signal flat, not every such curve was filed as active; inconclusive means small, poorly fitted or top-dose-only effect, or effect the other way, or a change in a side signal; the % refers to the signal ratio; further: on the % scale 0 is the no-effect control and ±100 the full control effect
#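 S3 HeLa cells stably expressing lamin A-EGFP splicing minigene plus DsRed2, 600 cells/well, 48 h compound exposure at 37C. Laser-scanning cytometry; analysed as GFP (500-530 nm)/RFP (575-640 nm) total intensity ratio; 0.5% DMSO vehicle.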
# HTT aggregate = mutant huntingtin aggregation inhibition. PC12 HttQ103-GFP aggregates, Acumen cytometry, 40 h. Potency, µM (titrated, usually from 46.1 µM), for inactives: top-dose activity change, negative = inhibition, most hits filed as inhibitors. 220,000 compounds, 1.1% hits. AID 1688; active means well fitted curve in the direction sought with a large enough effect; inconclusive means small, poorly fitted or top-dose-only effect, or another doubt; inactive means no such curve, though single readings can be large; an effect the other way counts as inactive or inconclusive; further: on the % scale 0 is the no-effect control and ±100 the full control effect; nearly all actives have a fitted effect of over 60% in size
#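 Steps: seed 1500 PC12 HTTQ103-GFP cells/well; add tebufenozide, 100 nM final; add compound titration; add ATPLite reagent; quantify GFP aggregates by laser scanning cytometry.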
# ALDH1A1 inh = inhibitors of human aldehyde dehydrogenase 1A1; P00352; Purified ALDH1A1, NADH fluorescence, propionaldehyde substrate; Potency, µM (highest dose often 75.3 µM), without a hit: at the highest dose activity, negative = inhibition, most hits filed as inhibitors; 220,000 compounds, 7.3% hits;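 further: plate controls were no enzyme wells and a reference inhibitor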
# HPGD block = inhibitors of human 15-hydroxyprostaglandin dehydrogenase (HPGD); 150,000 compounds, 4.3% hits; purified HPGD, NADH fluorescence kinetic, PGE2 substrate; P15428; Potency, µM, without a hit: top-dose activity change, negative = inhibition, usual class: inhibitors; further: on the % scale 0 is the no-effect control and ±100 the full control effect
# Target sequence (P15428 whole entry, looked up): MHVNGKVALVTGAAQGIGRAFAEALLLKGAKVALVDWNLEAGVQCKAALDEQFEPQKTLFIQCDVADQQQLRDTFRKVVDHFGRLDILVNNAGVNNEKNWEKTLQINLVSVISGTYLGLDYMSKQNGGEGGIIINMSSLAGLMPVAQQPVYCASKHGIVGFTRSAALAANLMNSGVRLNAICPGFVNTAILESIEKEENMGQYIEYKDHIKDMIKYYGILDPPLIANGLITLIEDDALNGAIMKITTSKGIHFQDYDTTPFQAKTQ
#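 20 nM HPGD preincubated 15 min at room temperature with compound in 50 mM Tris-HCl pH 8, 0.01% Tween 20. Started with 1 mM NAD+ and 30 uM prostaglandin E2; NADH fluorescence (360/450 nm) read 5 times over 30-s intervals, last minus first.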
# HTT cytoprotect = cytoprotection in Huntington HTT-Q103 PC12 cell model | Potency, µM (top dose mostly 56.4 µM), for the others: cytoprotection (ATP increase), actives largely listed as activators | 230,000 compounds, 0.14% hits | PC12 HTT-Q103 induced, cytoprotection, ATP luminescence, 40 h; active means well fitted curve in the direction sought with a large enough effect; inconclusive means small, poorly fitted or top-dose-only effect, or another doubt; inactive means no such curve, though single readings can be large; an effect the other way counts as inactive or inconclusive; further: % of control where 0% means no effect; nearly all actives have a fitted effect of over 45% in size
#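 Stable PC12 Q103-GFP cells in serum-supplemented, phenol red-free DMEM; induction by tebufenozide at 100 nM final; compound dose series; cell viability quantified luminescently from ATP.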
# KDM4E inh = inhibitors of human JMJD2E histone demethylase. B2RXH2. JMJD2E catalytic domain, FDH-coupled NADH fluorescence (FDH is formaldehyde dehydrogenase). Potency, µM (highest dose often 57.1 µM), for the others: top-dose activity change, negative = inhibition, most hits filed as inhibitors. 230,000 compounds, 1.6% hits. AID 2147;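 further: 0% = wells with enzyme and -100% = buffer wells without enzyme; nearly all actives have a fitted effect of over 50% in size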
# Target sequence (B2RXH2 1-337 limits assumed): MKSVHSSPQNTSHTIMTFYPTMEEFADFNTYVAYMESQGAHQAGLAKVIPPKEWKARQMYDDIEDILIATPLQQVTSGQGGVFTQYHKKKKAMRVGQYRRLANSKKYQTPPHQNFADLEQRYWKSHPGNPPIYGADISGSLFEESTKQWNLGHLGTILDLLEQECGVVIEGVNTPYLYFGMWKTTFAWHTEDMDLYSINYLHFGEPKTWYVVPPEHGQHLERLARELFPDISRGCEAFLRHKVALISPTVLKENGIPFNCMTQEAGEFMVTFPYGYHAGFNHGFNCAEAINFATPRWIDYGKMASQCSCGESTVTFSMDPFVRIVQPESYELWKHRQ
# * = called active by the depositor; u = inconclusive; x = no result given; ! = a repeat was not active; [ ] = dose if it differs, or a comment. Unless noted, the call rests on the fitted dose curve; in most records, active means well fitted inhibition curve with a large enough effect (not every such curve was filed as active); inconclusive means small, poorly fitted or top-dose-only effect, or another doubt; inactive means no such curve, though single readings can be large or run the other way. Potency means the concentration at half of the fitted maximal effect.
SMILES,Lamin A splicing,HTT aggregate,ALDH1A1 inh,HPGD block,HTT cytoprotect,KDM4E inh
CCO[C@@H]1OC(C(=O)N2CCOCC2)=C[C@H](c2coc3ccccc3c2=O)[C@H]1CCCO,x,1.8%[9.22 µM],4.8%,x,-3.9%[10 µM],11.7%
CC(NC(=O)CSc1nnc(CC(=O)Nc2ccc(Cl)c(Cl)c2)n1C)c1ccccc1 (stereo not drawn),4.6%,-18.9%,u,28.2µM*,8.9%[10 µM],-2.1%
CCCCOC(=O)CSC1=C(C#N)C(c2cccnc2)C(C(=O)OCC)=C(c2ccccc2)N1 (stereo not drawn),-21.0%[46 µM],2.6%,11.0%,x,x,-10.9%
COc1cc(C(=O)NC(c2ccccc2)c2ccccc2)cc(Cl)c1OC,-10.2%,-9.0%,2µM*,-2.4%,9.5%[10 µM],4.7%
CC1CCCC(NC(=O)CNC(=S)N(Cc2ccccc2)Cc2cccs2)C1C (stereo not drawn),27.4%[9.22 µM],u,12.6µM*,x,-46.6%,-2.8%
COc1ccc(/C=N\NC(=O)CNC(=O)C(c2ccccc2)c2ccccc2)cc1[N+](=O)[O-],u,u,11.2µM*,-12.5%,9.6%[10 µM],-5.0%
O=C(NCc1ccccc1)c1cnc2sc(N3CCCC3)nn2c1=O,-8.1%[46 µM],x,x,x,x,x
CCC(C(=O)OCc1cc(=O)n2nc(CCOC)sc2n1)c1ccccc1 (stereo not drawn),-9.3%[46 µM],x,x,x,x,x
COc1cccc(NC(=O)Cc2csc(COc3cccc(C)c3)n2)c1,0.6%[46 µM],x,x,x,x,x
Cc1ccc(S(=O)(=O)N2CCCC(C(=O)N(Cc3cccs3)C3CC3)C2)cc1 (stereo not drawn),u,u,7.08µM*,-5.9%,12.3%[10 µM],-6.0%
C[c-]1[c-](C)[c-](C)[c-](C)[c-]1C.[Fe].c1cc2nccc(N3CCCC3)[c-]2c1 (stereo not drawn),x,-40.1%[9.22 µM],x,x,-2.0%[10 µM],10µM*!
CCOc1ccc(C(=O)CN2CCN(S(=O)(=O)c3ccc(F)cc3)CC2)cc1,-2.1%,-2.8%,20µM*,-0.7%,17.5%,-6.6%
C=CCNC(=O)c1ccc(-c2nc(-c3ccc(Cl)c(Cl)c3)cs2)cc1,u,3.6%,0.3%,-23.4%,-35.3%,-1.9%
O=C1NCCCC2c3c(cc(Br)c(O)c3Br)OC12N1CCCCC1 (stereo not drawn),3.5%,5.9%,7.94µM*,12.6µM*,-8.0%,u
Cc1nn(C)c(C)c1NC(=O)c1ccnn1C,10.8%,7.2%,17.8µM*,-7.2%,5.1%[10 µM],2.6%
CC[N+]1(C)[C@@H]2CC[C@H]1CC(OC(=O)[C@H]1CC[C@@](C(=O)OC3C[C@H]4CC[C@@H](C3)[N+]4(C)CC)(c3ccccc3)c3ccccc31)C2 (stereo partly drawn),-15.6%,x,1.5%[20.9 µM],-1.3%,-10.2%[17.1 µM],-1.6%[25.5 µM]
CCC(Sc1nc2ncccc2[nH]1)C(=O)Nc1cccc(OC)c1 (stereo not drawn),8.7%[46 µM],x,x,x,x,x
CCOC(=O)C1(Cc2ccc(Cl)cc2)CCN(Cc2cn(CC)nc2C)CC1,x,-10.6%[9.22 µM],x,x,7.3%[10 µM],-3.2%
Cc1cc([N+](=O)[O-])c2c(c1C)C1C=CCC1C(c1ccccn1)N2 (stereo not drawn),-24.8%[46 µM],7.5%,8.91µM*,x,-36.5%,u
c1ccc2nc(CC[C@@H]3CCCCN3)ccc2c1,x,x,10.6%[13.5 µM],-10.0%,-8.7%[10 µM],x
Cc1nc(NCC2CCCO2)c2nnn(Cc3c(F)cccc3Cl)c2n1 (stereo not drawn),u,4.5%[9.22 µM],u,x,0.2%[10 µM],-6.4%
COc1ccc(CC2(CO)CCN(S(=O)(=O)c3c(C)nn(C)c3Cl)CC2)cc1,x,22.2%[9.22 µM],-3.7%,x,-0.2%[10 µM],-7.8%
COc1ccc(C2C(C(=O)N3CCOCC3)c3ccccc3C(=O)N2c2ccc(OC)cc2)cc1 (stereo not drawn),6.8%,15.0%,14.1µM*,-10.1%,3.2%,15.4%
Cn1c(SCC(=O)NNC(=O)Nc2ccccc2)nnc1-c1ccccc1,x,16.5%[9.22 µM],x,x,27.9%[10 µM],12.6%
Clc1cccc(Cl)c1CNC1CCCC1,8.9%,0.112µM*,-6.7%,-11.6%,-7.6%,-0.7%
CCOCC(=O)N1CCc2ccccc21,-5.6%,-7.6%,3.55µM*,-1.4%,-1.6%[0.074 µM],0.0%
Cc1ccc2[nH]c3c(=O)n(CC(=O)NCCCN4CCN(c5ccc(F)cc5)CC4)ncc3c2c1,2.3%[46 µM],x,x,x,x,x
